Results from paper PMC5540273 (PLoS ONE, 2017).

Legend:
Details in all cases: concentration: 1 μM, replicates: in singlicate; n = 1
[1] = test system: MYO3A
[2] = test system: MYO3B
[3] = test system: T1, NDR1
T1 construct: gene STK38

[4] = test system: NDR2
[5] = test system: NEK10
[6] = test system: NEK11
[7] = test system: NEK1
[8] = test system: NEK2
[9] = test system: NEK3
[10] = test system: NEK4
[11] = test system: NEK5
[12] = test system: NEK6
[13] = test system: NEK7
[14] = test system: NEK9
[15] = test system: T2, NIK
T2 construct: gene MAP3K14

[16] = test system: T3, NIM1
T3 construct: gene MGC42105

[17] = test system: NLK
[18] = test system: T4, OSR1
T4 construct: gene OXSR1

[19] = test system: PAK1
[20] = test system: PAK2
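Note: KINOMEscan kinase panel screen.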

Row | SMILES | %Inh [1] [%] | %Inh [2] [%] | %Inh [3] [%] | %Inh [4] [%] | %Inh [5] [%] | %Inh [6] [%] | %Inh [7] [%] | %Inh [8] [%] | %Inh [9] [%] | %Inh [10] [%] | %Inh [11] [%] | %Inh [12] [%] | %Inh [13] [%] | %Inh [14] [%] | %Inh [15] [%] | %Inh [16] [%] | %Inh [17] [%] | %Inh [18] [%] | %Inh [19] [%] | %Inh [20] [%]
1 | CCn1c(-c2c(N)noc2C)nc2cnccc21 [SB-737856] | 16 | 0 | 0 | 0 | 8 | 0 | 73 | 1 | 14 | 21 | 0 | 0 | 2 | 0 | 3 | 36 | 0 | 4 | 27 | 32
2 | COC(=O)c1cccc(NC(=O)NC2CCN(c3ccnc(Nc4ccc(OC)cc4)n3)C2)c1 (stereo not shown) [GSK1379746] | 1 | 0 | 0 | 0 | 24 | 8 | 0 | 0 | 14 | 0 | 23 | 0 | 0 | 0 | 8 | 53 | 35 | 0 | 0 | 0
3 | Cc1nccc(-c2c(-c3ccc(F)cc3)ncn2CCCN2CCOCC2)n1.Cl [SB-282975] | 0 | 0 | 3 | 7 | 0 | 16 | 0 | 4 | 27 | 0 | 16 | 20 | 0 | 13 | 48 | 15 | 0 | 15 | 0 | 6
4 | CNC(=O)c1ccc(C)c(-n2c(C)cc(OCc3ccc(F)cc3F)c(Br)c2=O)c1 | 0 | 0 | 0 | 0 | 0 | 0 | 0 | 0 | 12 | 0 | 0 | 0 | 2 | 0 | 0 | 0 | 0 | 0 | 2 | 0
5 | O=C(Nc1n[nH]c2nc(-c3cccs3)c(Br)cc12)C1CC1 [SB-735297] | 8 | 0 | 11 | 16 | 0 | 0 | 0 | 0 | 0 | 0 | 0 | 0 | 13 | 0 | 0 | 0 | 0 | 0 | 0 | 39
